From PubChem BioAssay (NCI) come the findings set out here.

Values joined by “and” are separate entries in the source; they are usually repeats but may differ in a detail not shown here. Equal entries are not always repeated. This is part of a sample that, as a whole, favours compounds with a hit. Of some 83,000 tested, about 20% had one in any assay.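 Single-concentration screen, 48 h exposure, 96-well plates. Endpoint: percent growth. Below 10 = active.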 A number with no mark means an inactive call. Active and inactive are the calls of the source.

The assay has as its system MDA-MB-468 breast. Description: NCI-60 one-dose screen, 48 h (100 = growth as untreated, 0 = no growth, -100 = all killed). The settings on record: 10 µM unless noted.
Take `CCOC(=O)c1c(C)nc2c(c1N)/C(=C/c1ccc(OC)cc1)C(=O)N2Cc1ccc(F)cc1`: the growth was -16.4% (active).
For the molecule `C=C(C=O)[C@@H]1CC[C@]2(C)[C@H](C(=O)C=C3[C@H]4C[C@](C)(C(=O)OC)CC[C@]4(C)CC[C@]32C)[C@@]1(C)CCC#N`, the growth was 80.2%.
The result for `COC(=O)CNC(=O)c1cccc(-c2cc(=O)c3c(OC)c(OC)c(OC)cc3o2)c1` reads 89.8%; that for `COC(=O)[C@]12CC[C@@H](C)[C@H](C)[C@@H]1C1=CC[C@@H]3[C@@]4(C)C(C=O)=C[C@@](C)(COC(=O)c5ccco5)[C@@H]4[C@H](O)C[C@@]3(C)[C@]1(C)CC2`, -12.1% (active).
`COc1ccc(-c2[nH]c(=S)n(C(CC3(C)NCC(=O)N3n3c(-c4ccccc4)cc(C)nc3=S)c3ccc(OC)cc3)c(=O)c2Br)cc1` (stereo not given): the growth is -14.9% (active).
The same measure for `OC(c1cccc(C(F)(F)F)c1)c1cnccc1NC1CCCCC1` (stereo not given): 33%; for `CCC(C)N(CCNc1cc(OC)cc2cccnc12)CCC(C)C` (stereo not given): -24.8% (active).
Regarding `N#Cc1c(-c2ccc(Cl)cc2)nc(SCc2ccc([N+](=O)[O-])cc2)nc1N1CCNCC1`, the growth was -44.2% (active).
Turning to `OC1CCN(CCCOc2c3ccc(Cl)cc3nc3c2oc2ccc(Cl)cc23)CC1`, the growth is 1% (active).
On to `CC(=O)OCCO`, for which the growth was 98.6%.
In the case of `N=C1c2nc3n(c2C(=O)c2nc4n(c21)CCCC4)CCCC3`, the growth is 68.1%.
Turning to `CC(=O)c1ccc(N=C(C#N)C2=C(O)c3ccccc3C2=O)cc1`, the growth was 94.5%.
In the case of `Cn1ncc2cc3c(Nc4ccc(Cl)cc4)cccc3nc21`, the growth was 79%.
Take `OC(c1cc(C(F)(F)F)nc2c(C(F)(F)F)cccc12)C1CCCCN1` (stereo not given): the growth is -5.03% (active).
Consider `CN(C)CCCOc1ccc(OCCCN(C)C)c2c1C(=O)c1ccccc1C2=O`, for which the growth is -33.7% (active).
`CCOC(=O)C1CC(=O)c2cc(OC)c(OC)cc2C1` (stereo not given): the growth was 84.9%.
Turning to `O=C1C2=C(C(=O)c3c(O)ccc(O)c31)N(c1ccc(N3CCOCC3)nc1)Cc1ccccc1O2`, the growth is -60.8% (active).
Regarding `O=C1Nc2ccc(Br)cc2C1=N/C=c1\[nH]c(=O)/c(=C/c2ccc(Cl)cc2)s1`, the growth was 86.6%.
In the case of `COc1cc(/C=N/n2cnc3oc(-c4ccccc4)cc3c2=N)cc(CN2CCCCC2)c1O`, the growth is -35.8% (active).
In the case of `O=C(Nc1cccc([N+](=O)[O-])c1)c1ccc2ccccc2c1O`, the growth was 52.4%.
`O=C(/C=C/c1cccc(O)c1)c1ccccc1O`: the growth was 85%.
As to `CC1CCN(C(=S)SCC(=O)NC(=O)c2ccccc2)CC1`, the growth is 119%.
The result for `COCCc1ccc(OCC(O)CNC(C)C)cc1` (stereo not given) reads 113%.
Consider `CC(=O)NCNC(C)=O`, for which the growth is 103%.
With `O=C1OCC2=C1C(c1ccc(Cl)c(Cl)c1)c1cc3c(cc1N2CCO)OCCO3` (stereo not given), the growth was 23.5%.
As to `COc1cc(/C=N/NC(=S)NNC(=S)NC2CCCCC2)cc(OC)c1OC`, the growth is 94.2%.
`O=C1C(=O)c2c(nc3ccc(C(F)(F)F)cn23)-c2ccccc21`: the growth is -65.9% (active).
Regarding `O=[N+]([O-])c1ccc(N/N=C/C2CCCCCC2)c([N+](=O)[O-])c1`, the growth was 86.4%.
For `COc1ccc2c(c1)OC1=C(C(=O)OC1)C2c1cc(OC)c2c(c1)OCCO2` (stereo not given), the growth is 1.92% (active).
As to `CCCCCCCC[C@@H](O)CC(=O)N[C@@H](CC(N)=O)C(=O)N[C@@H](CCC(N)=O)C(=O)N[C@@H](CC(=O)c1cc(C)cc(O)c1C(=O)c1c(O)cccc1O)CC(C)C`, the growth was 3.34% (active).
With `Cc1cccc(NC2=C(Cl)C(=O)c3nc(C)ccc3C2=O)c1`, the growth is -81.1% (active).
Regarding `Oc1ccc2ccccc2c1N=Nc1ccccn1`, the growth is -28.6% (active).
Take `C=CCn1c(SCC(=O)Nc2ccc(C(=O)/C=C/c3cc(OC)c(OC)c(OC)c3)cc2)nnc1-c1cc(-c2ccc(Cl)cc2)nc2ccccc12`: the growth was 108%.
The result for `Cc1ccc(Cl)cc1NC(=O)c1sc2nc3c(cc2c1N)C(=O)CCC3` reads 8.44% (active); that for `N=C(N)c1ccc(-c2ccc(-c3cc(Cl)cc(Cl)c3)s2)s1`, -63.4% (active); that for `COc1cc(-c2c3c(c(Br)n2Cc2ccccc2)-c2nc(N)sc2CC3)cc(OC)c1OC`, 73.4%.
Consider `C=CC(=O)Nc1cccc(Oc2nccc(Nc3nnc(C4CC4)s3)n2)c1`, for which the growth was 102%.
As to `O=C(/C=C/c1ccc(Cl)s1)c1ccc(Cl)s1`, the growth was 88.1% and 79.5%.
For the molecule `Cc1cc(Nc2ncnc3ccc(NC4=NC(C)(C)CO4)cc23)ccc1Oc1ccn2ncnc2c1`, the growth is -60.6% (active).
Turning to `CSc1nc2c(c(=O)n1C)N=C1c3ccccc3C(=O)C1C(c1ccccc1)N2` (stereo not given), the growth is 54.8%.
